Source: PubChem (Sanford-Burnham Center for Chemical Genomics)
Shown are actives, neighbours in structure and some others; about 31% of the full set was active somewhere.
CYP2C9 inh – human CYP2C9 inhibition | CYP2C9 Supersomes, luciferin-H conversion, luminescence | inhibition, % at 5 µM | hit rate 20% among 96,000;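 active means blocking of liver enzyme CYP2C9 beyond about 50% at 5 µM, limit read from the data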
CYP2C9 activ – increases human cytochrome P450 2C9 activity | recombinant CYP2C9, luciferin-H conversion, luminescence; stronger effect = higher value; factor 1 = untreated enzyme, 0 = blocked | activation factor at 5 µM | hit rate 1.4% among 96,000;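 active means activation factor of 2 or more for CYP2C9 at a 5 µM dose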;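 further: 0 = sulfaphenazole-blocked wells and 1 = vehicle-only wells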
PLAP act – activators of human placental alkaline phosphatase; AID 696; hit rate 1.2% among 96,000; purified PLAP enzyme, luminescent substrate read-out; stronger effect = higher value; P05187; activation fold at 20 µM; in the data active means activation fold above about 2
Target sequence (P05187 whole entry, looked up): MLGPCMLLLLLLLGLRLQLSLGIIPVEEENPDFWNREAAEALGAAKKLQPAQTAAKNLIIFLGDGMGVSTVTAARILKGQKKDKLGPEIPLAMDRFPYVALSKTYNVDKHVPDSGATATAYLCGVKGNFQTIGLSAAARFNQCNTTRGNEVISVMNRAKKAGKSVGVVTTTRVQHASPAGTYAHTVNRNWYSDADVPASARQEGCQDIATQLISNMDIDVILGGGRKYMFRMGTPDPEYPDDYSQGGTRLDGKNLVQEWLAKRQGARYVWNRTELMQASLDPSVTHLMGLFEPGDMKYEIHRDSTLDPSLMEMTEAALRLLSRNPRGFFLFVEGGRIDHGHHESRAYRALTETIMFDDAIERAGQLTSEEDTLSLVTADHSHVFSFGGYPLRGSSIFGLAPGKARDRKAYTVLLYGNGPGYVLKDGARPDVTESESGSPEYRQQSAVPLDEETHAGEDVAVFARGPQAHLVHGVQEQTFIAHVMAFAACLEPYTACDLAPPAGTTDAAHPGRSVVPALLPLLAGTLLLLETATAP
CYP2C19 act – activators of human cytochrome P450 2C19; activation factor at 5 µM; P33261; 96,000 tested, under 10 active; recombinant CYP2C19, luciferin-H EGE luminescence; stronger effect = higher value; 0 = fully inhibited enzyme, 1 = untreated enzyme;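 active means activation factor of at least 2 at 5 µM in the primary screen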;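 further: 0 = wells with 2.5 mM tranylcypromine and 1 = vehicle-only wells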
CYP2C19 inh – inhibitors of human CYP2C19; P33261; CYP2C19 Supersomes, luciferin-H EGE luminescence, 30 min; inhibition, % at 5 µM; hit rate 21% among 96,000; AID 778;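 active means CYP2C19 inhibition above a set limit at 5 µM in the primary screen, cut at about 50% in these data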;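 further: plate controls were negative control wells for no effect and 2.5 mM tranylcypromine positive control for full effect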
The depositor's hits bear a star.

SMILES | CYP2C9 inh | CYP2C9 activ | PLAP act | CYP2C19 act | CYP2C19 inh
O=C(COC(=O)c1ccc(S(=O)(=O)NCc2ccco2)cc1)NCC1CCCCC1 | 58* | 0.4 | 0.9 | 0.8 | 17
COc1ccc(NC(=O)C2=C(C)Nc3ncnn3C2c2ccccc2C(F)(F)F)c(OC)c1 (stereo not given) | 45 | 0.5 | 1.5 | 0.6 | 38
O=C(O)CCC(=O)Nc1ccc(-c2nnc(-c3ccco3)o2)cc1 | -14 | 1.1 | 1 | 1.1 | -10
CCOc1cc(C(=O)NC(C)c2ccncc2)cc(OCC)c1OCC (stereo not given) | 80* | 0.2 | 1.8 | 0.2 | 80*
COC(=O)c1ccccc1OCC(=O)N1CCN(c2ccc(F)cc2)CC1 | 2 | 1 | 1 | 0.5 | 48
CC1=CCC2C(=O)N(Cc3ccccc3)C(=O)C2C1 (stereo not given) | 32 | 0.7 | 1.1 | 0.6 | 40
CCS(=O)(=O)N1CCC(C(=O)NCc2cc(OC)ccc2OC)CC1 | -78 | 1.8 | 1.3 | 0.9 | 13
c1csc(C(c2nnnn2C2CCCC2)N2CCCC3(CCCCC3)C2)c1 (stereo not given) | 56* | 0.4 | 1.1 | 0.9 | 14
CCS(=O)(=O)N1CCC(C(=O)NCC2CCCO2)CC1 (stereo not given) | -14 | 1.1 | 1.1 | 1.1 | -11
CC(Oc1ccc(Cl)cc1Cl)c1nc(-c2ccccn2)no1 (stereo not given) | 92* | 0.1 | 0.9 | 0 | 96*
COc1ccc(-c2noc(CCC(=O)Nc3cc(Cl)c(OC)cc3OC)n2)cc1 | 54* | 0.5 | 0.9 | 0.2 | 82*
O=C(CSc1ncnc2c1oc1ccccc12)NCc1ccco1 | 60* | 0.4 | 1 | 0.8 | 17
CC1CCCC(NC(=O)CN(C)S(=O)(=O)c2cccc3cccnc23)C1C (stereo not given) | -114 | 2.1* | 1.6 | 0.4 | 59*
Cc1onc(-c2ccccc2Cl)c1C(=O)Nc1sc2c(c1C#N)CCC2 | 100* | 0 | 1.3 | 0 | 98*
O=C(COC(=O)c1ccccc1)NCc1ccco1 | -16 | 1.2 | 0.9 | 0.9 | 11
CC(=O)c1ccc(N2CCN(C(=O)c3cc(-c4ccc5c(c4)OCO5)nc4ccccc34)CC2)cc1 | 62* | 0.4 | 1.9 | 0.6 | 37
COc1ccccc1N1C(=O)C2C3C=CC(C3)C2(C)C1=O (stereo not given) | -7 | 1.1 | 0.8 | 0.9 | 14
CCCC(=O)Nc1cccc(-c2nc3ccccc3o2)c1 | 26 | 0.7 | 1 | 0.9 | 9
Cc1n[nH]c(C)c1S(=O)(=O)N1CCCC(C(=O)Nc2nccs2)C1 (stereo not given) | 73* | 0.3 | 1 | 0.4 | 61*
CCCC(=O)Nc1nnc(Sc2ccc(N(C)C)cc2)s1 | -56 | 1.6 | 0.8 | 0.1 | 94*
Cc1cccc(NS(=O)(=O)c2ccc(C)c(C(=O)OCC(=O)Nc3cc(C)on3)c2)c1 | 94* | 0.1 | 1.1 | 0.1 | 89*
O=C(CSc1nnc(-c2cccnc2)n1-c1ccccc1)NCc1ccc2c(c1)OCO2 | 18 | 0.8 | 0.9 | 1 | -2
Cc1ccc(C(=O)NC(=S)N2CC(C)OC(C)C2)cc1[N+](=O)[O-] (stereo not given) | 8 | 0.9 | 1.1 | 1 | 0
COc1ccc(C(=O)NCc2ccccc2)cc1S(=O)(=O)N1CCCc2ccccc21 | 55* | 0.5 | 1.2 | 0.7 | 26
CCOc1ccc2c(c1)sc(=NC(=O)C1CC1)n2C | 7 | 0.9 | 1 | 0.9 | 13
SMILES | CYP2C9 inh | CYP2C9 activ | PLAP act | CYP2C19 act | CYP2C19 inh
COc1ccc(S(=O)(=O)N2C3CCC2CC(NC(=O)C2CC2)C3)cc1 (stereo not given) | 4 | 1 | 1 | 0.8 | 18
Cc1cc(N)c(NC2=CC(=O)CC(C)(C)C2)cc1C | -9 | 1.1 | 1.1 | 0.9 | 8
Cc1noc(/C=C/N(C)C)c1S(=O)(=O)N1CCc2ccccc21 | 48 | 0.5 | 1.1 | 0.3 | 67*
COc1ccccc1N1CCN(C(=O)c2cc3sccc3n2C)CC1 | -40 | 1.4 | 1.4 | 0.3 | 66*
CCN1CCN(CC(=O)NC2CCCC2)C(=O)C1=O | 7 | 0.9 | 0.9 | 1 | 1
Cc1onc(-c2ccccc2)c1C(=O)Nc1nc2c(s1)CCCC2 | 46 | 0.5 | 1.2 | 0.7 | 28
